The target in assay [1] is Lysosomal acid glucosylceramidase (Homo sapiens) (UniProt P04062). The assay is described as follows: Glucocerebrosidase-p2 (AID 348; in the data active = potency below about 10 µM; also: potency is read from the fitted curve at half-maximal effect). Conditions: purified GBA, blue fluorogenic substrate, 40 min. The gist of the method: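 Compounds titrated from 0.6 nM upwards against 0.2 nM enzyme in pH 5.9 citric acid/KH2PO4, taurocholate, tween-20; blue fluorogenic substrate 80 uM, 40 min room temperature, stopped and read Ex 365/Em 440 for AC50.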

A short description of assay [2]: AP1 Signaling Pathway (AID 357).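 Also: ME-180 reporter cells stimulated with EGF at its EC50 level; % is scaled to controls: 0 for no effect and ±100 for the full control effect.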 Conditions: ME-180 AP-1-bla reporter, EGF-induced, beta-lactamase ratio, 5 h; at 7.69 µM (top of the series) unless noted. Summed up:
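Read-out was the 460nm/530nm emission ratio (excitation 405nm) after CCF4 loading for 2.5 hours at room temperature. Cells carried an AP-1-driven beta-lactamase reporter, were stimulated with EC50 EGF plus compound for 5 hours, and AC50 values came from titrations.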

For assay [3], the target named is Cytochrome P450 1A2 (Homo sapiens) (UniProt P05177). Put plainly: p450-cyp1a2 (AID 410; calls by dose curve; also: potency is read from the fitted curve at half-maximal effect;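 as to activity change, negative = inhibition: -100% = full effect of reference inhibitor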). Conditions: recombinant CYP1A2, luciferin-ME demethylation, luminescence; series mostly up to 11.4 µM. The gist of the method: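 Human CYP1A2 (20nM) demethylated Luciferin-ME at its Km (100uM) in 100mM KPO4. After 10 min compound preincubation, NADPH regeneration ran the reaction 60 min at room temperature. Luciferin was read by luminescence, normalized to 57 uM furafylline.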

Assay [4] in a line: NFAT Signaling Pathway (AID 444).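 Also: carbachol stimulus at about its EC50 of 1 µM final; % is scaled to controls: 0 for no effect and ±100 for the full control effect.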 The note with it: Jurkat NFAT-bla M1, carbachol, beta-lactamase ratio, 5 h; at 7.69 µM (top of the series) unless noted. Summed up:
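Jurkat cells with NFAT-driven β-lactamase reporter and co-expressed M1 receptor, stimulated with carbachol (final 1 uM, ~EC50), compound titration, 5 h at 37 °C. CCF4 loaded 1 h at RT; 460/530 nm ratio gave %activity and AC50.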

Assay [5] is described as follows: Stat Signaling Pathway (AID 446).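 Also: ME-180 cervical cancer cells given 40 pM IL-6 alongside compound; SIE-controlled beta-lactamase reporter measured as 460/530 nm FRET emission ratio; % is scaled to controls: 0 for no effect and ±100 for the full control effect.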 The note with it: ME-180 (cervical carcinoma) SIE beta-lactamase reporter, IL-6 stimulated, 5 h; at 7.69 µM (top of the series) unless noted. Summed up:
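ME-180 SIE-bla cells; overnight plating; cpd + IL-6 40 pM, 5 h, 37 C; LiveBLAzer 2.5 h RT; 460/530 nm emission ratio. Normalized to 300 pM IL-6 and 125 nM JAK inhibitor controls.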

Assay [6] has as its target Glucocorticoid receptor (Homo sapiens) (UniProt P04150). The assay is described as follows: GR-GFP Redistribution (AID 450;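 active = compounds whose dose series gives a full or clear partial fitted curve of increased nuclear translocation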; also: potency is read from the fitted curve at half-maximal effect). The note with it: U2OS GR-GFP nuclear translocation, laser cytometry, 2 h.
Assay [7] shares this target. Put plainly: GR-EFC Redistribution (AID 451; calls by dose curve; also: potency is read from the fitted curve at half-maximal effect). The note with it: CHO-K1 GR-EFC translocation, beta-gal luminescence, 2 h. The gist of the method:
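CHO-K1 cells expressing nuclear EA and GR-ED fragments of b-gal; compounds titrated up to 46 uM final, 2 h at 37 C. GR nuclear translocation read as complemented b-gal luminescence after 1 h RT detection.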

The target of assay [8] is Mitogen-activated protein kinase 10 (Mus musculus) (UniProt Q61831). The assay is described as follows: JNK3 AlphaScreen Assay (AID 530).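 Also: kinase came from lysate of stimulated human HepG2 cells; signal reports phosphorylation of biotinylated GST-cJun 1-79 at Ser73 with 10 µM ATP; % is scaled to controls: 0 for no effect and ±100 for the full control effect.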 Conditions: JNK3 lysate, c-Jun phosphorylation; series mostly up to 11.4 µM. The gist of the method: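 qHTS format: compounds tested as titrations against IL-1beta/TNF-alpha-activated HepG2 lysate JNK3 with biotin-GST-cJun substrate and 10 uM ATP at room temperature. Loss of anti-phospho-cJun AlphaScreen signal indicates inhibition.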
Background: In Alpha technology, singlet oxygen from a donor bead excites a nearby acceptor bead.

Assay [9] has as its target 3',5'-cyclic-AMP phosphodiesterase 4B (Homo sapiens) (UniProt Q07343). The assay is described as follows: qHTS Assay for Inhibitors of PDE-IV (AID 607; active = well fitted activation curve with a large enough effect in the main read-out, with a control signal flat, not every such curve was filed as active; also: % of control where 0% means no effect). The note with it: HEK293 ACTOne CNG channel cells, membrane potential fluorescence; series mostly up to 22.9 µM. The gist of the method: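 ACTOne HEK293 cells carry a modified cAMP-gated CNG channel and express endogenous PDE4; plated 1000 cells/well, compounds up to 22.9 uM final. Membrane-potential dye fluorescence (ex 535/em 590) was read; parental cells received 10 uM forskolin + 100 uM RO 20-1724.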
(In general: In qHTS, concentration-response curves come from the screen itself.)

Assay [10] concerns the target Cytochrome P450 3A4 (Homo sapiens) (UniProt P08684). The assay is described as follows: qHTS Assay for Activators of Cytochrome P450 3A4 (AID 885; active = well fitted curve in the direction sought with a large enough effect; an effect the other way counts as inactive or inconclusive; also: nearly all actives have a fitted effect of over 65% in size). Conditions: recombinant CYP3A4, Luciferin-PPXE luminescence, 60 min; series mostly up to 11.4 µM. Summed up:
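20nM CYP3A4 + 25uM Luciferin-PPXE (=KM), 200mM KPO4; cpd 10 min RT; NADPH regen, 60 min RT; stop w/ detection buffer, 20 min; luminescence. Normalized to 57 uM ketoconazole.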

Assay [11] has as its target Cytochrome P450 2D6 (Homo sapiens) (UniProt P10635). The assay is described as follows: qHTS Assay for Inhibitors and Substrates of Cytochrome P450 2D6 (AID 891; active = well fitted curve in the direction sought with a large enough effect; an effect the other way counts as inactive or inconclusive; also: potency is read from the fitted curve at half-maximal effect; nearly all actives have a fitted effect of over 60% in size). Conditions: recombinant CYP2D6, luciferin-ME EGE luminescence; series mostly up to 11.4 µM. The gist of the method:
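Human CYP2D6 (5 nM) with 30 uM Luciferin-ME EGE (at Km) in 100 mM KPO4, compound preincubated 10 min, then NADPH regeneration system for 60 min at room temperature. Luciferin read by luminescence; normalized to 1.43 uM quinidine.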

Each structure is given as a SMILES string. Values without a mark were called inactive. Results filed as inconclusive are left out. Activity calls are given as the source filed them. Unless noted, calls follow the shape of the dose curve; as a rule, active = well fitted curve in either direction with a large enough effect (not every such curve was filed as active); inconclusive = small, poorly fitted or top-dose-only effect, or another doubt; inactive = flat fitted curve, though single readings scatter.

3',5'-cyclic-AMP phosphodiesterase 4B (Homo sapiens), sequence (Q07343 whole entry, looked up): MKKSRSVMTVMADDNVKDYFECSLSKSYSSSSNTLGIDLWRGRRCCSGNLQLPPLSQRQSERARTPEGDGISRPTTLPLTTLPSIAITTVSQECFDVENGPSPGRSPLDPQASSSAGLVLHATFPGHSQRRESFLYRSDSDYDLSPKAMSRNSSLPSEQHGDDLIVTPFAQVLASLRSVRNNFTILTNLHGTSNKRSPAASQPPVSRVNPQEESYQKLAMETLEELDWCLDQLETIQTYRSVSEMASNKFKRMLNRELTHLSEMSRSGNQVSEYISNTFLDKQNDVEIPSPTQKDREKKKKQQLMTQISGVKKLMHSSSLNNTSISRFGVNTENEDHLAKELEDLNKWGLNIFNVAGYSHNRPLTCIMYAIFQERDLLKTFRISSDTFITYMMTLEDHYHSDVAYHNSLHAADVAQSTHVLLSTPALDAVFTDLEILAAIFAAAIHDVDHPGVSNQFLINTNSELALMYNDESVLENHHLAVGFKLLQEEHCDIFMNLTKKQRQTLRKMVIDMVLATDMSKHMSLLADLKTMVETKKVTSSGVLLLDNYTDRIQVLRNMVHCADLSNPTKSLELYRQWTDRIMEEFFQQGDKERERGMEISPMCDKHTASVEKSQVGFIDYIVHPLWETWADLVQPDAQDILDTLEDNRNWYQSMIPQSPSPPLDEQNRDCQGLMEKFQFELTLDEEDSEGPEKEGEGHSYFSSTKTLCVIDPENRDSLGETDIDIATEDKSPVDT
Glucocorticoid receptor (Homo sapiens), sequence (P04150 whole entry, looked up): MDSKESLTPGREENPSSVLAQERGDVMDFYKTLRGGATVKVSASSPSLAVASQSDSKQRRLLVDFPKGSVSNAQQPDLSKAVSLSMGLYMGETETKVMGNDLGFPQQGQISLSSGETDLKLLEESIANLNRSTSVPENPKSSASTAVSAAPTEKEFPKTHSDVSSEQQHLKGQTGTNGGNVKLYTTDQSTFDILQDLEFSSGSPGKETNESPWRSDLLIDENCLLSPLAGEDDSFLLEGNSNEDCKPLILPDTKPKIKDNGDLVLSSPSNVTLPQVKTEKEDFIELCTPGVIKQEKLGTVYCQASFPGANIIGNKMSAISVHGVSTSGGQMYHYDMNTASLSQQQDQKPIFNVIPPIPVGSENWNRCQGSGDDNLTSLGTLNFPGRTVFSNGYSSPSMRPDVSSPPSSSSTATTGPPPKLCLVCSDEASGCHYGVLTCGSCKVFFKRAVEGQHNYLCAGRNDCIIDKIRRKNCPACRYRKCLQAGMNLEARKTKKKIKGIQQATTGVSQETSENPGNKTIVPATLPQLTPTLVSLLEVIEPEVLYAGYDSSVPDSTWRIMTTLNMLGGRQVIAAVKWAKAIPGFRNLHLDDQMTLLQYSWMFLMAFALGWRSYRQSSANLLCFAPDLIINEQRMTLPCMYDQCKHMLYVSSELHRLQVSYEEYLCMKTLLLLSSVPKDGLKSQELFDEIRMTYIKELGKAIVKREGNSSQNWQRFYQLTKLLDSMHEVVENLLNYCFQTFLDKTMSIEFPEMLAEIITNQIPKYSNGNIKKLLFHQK
Lysosomal acid glucosylceramidase (Homo sapiens), sequence (P04062 whole entry, looked up): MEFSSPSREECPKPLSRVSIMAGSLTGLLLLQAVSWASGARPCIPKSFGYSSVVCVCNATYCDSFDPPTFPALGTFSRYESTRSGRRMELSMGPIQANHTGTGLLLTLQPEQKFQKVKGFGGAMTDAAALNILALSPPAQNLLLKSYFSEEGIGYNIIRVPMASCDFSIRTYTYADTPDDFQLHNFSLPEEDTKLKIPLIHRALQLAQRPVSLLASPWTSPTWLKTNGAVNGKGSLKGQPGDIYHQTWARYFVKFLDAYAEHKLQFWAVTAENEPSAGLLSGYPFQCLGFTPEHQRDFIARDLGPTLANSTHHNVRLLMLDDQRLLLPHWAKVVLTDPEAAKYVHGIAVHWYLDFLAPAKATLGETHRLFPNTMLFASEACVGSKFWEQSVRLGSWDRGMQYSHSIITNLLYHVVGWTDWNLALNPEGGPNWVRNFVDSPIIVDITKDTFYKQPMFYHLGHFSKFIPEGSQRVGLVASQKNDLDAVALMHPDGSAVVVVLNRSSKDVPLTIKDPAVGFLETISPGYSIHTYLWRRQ
Cytochrome P450 1A2 (Homo sapiens), sequence (P05177 whole entry, looked up): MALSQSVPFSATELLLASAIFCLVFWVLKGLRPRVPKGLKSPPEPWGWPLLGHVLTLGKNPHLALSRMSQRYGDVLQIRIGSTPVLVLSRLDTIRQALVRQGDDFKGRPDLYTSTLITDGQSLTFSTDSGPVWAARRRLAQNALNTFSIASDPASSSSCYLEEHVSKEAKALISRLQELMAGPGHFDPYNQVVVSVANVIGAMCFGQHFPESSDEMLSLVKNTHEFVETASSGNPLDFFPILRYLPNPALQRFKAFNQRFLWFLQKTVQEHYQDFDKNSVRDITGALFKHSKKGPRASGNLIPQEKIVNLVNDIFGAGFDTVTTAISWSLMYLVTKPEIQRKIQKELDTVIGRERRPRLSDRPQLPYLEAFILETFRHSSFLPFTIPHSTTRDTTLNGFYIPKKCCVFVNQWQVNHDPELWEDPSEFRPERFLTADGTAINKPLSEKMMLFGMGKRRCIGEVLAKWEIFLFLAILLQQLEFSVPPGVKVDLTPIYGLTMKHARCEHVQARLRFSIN
Cytochrome P450 3A4 (Homo sapiens), sequence (P08684 whole entry, looked up): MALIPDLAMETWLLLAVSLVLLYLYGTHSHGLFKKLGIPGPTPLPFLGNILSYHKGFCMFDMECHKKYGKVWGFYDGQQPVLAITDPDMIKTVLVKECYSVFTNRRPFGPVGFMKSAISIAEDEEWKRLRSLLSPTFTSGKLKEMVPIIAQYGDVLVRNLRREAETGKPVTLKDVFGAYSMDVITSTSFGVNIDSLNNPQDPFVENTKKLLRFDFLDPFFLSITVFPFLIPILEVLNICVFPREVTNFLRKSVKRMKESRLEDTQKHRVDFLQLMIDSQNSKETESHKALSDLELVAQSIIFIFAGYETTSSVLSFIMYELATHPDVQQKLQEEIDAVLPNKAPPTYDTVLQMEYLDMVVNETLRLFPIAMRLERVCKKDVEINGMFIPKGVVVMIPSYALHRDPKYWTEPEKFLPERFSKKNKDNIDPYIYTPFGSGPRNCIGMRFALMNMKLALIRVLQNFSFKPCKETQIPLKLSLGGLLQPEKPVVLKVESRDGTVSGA
Cytochrome P450 2D6 (Homo sapiens), sequence (P10635 whole entry, looked up): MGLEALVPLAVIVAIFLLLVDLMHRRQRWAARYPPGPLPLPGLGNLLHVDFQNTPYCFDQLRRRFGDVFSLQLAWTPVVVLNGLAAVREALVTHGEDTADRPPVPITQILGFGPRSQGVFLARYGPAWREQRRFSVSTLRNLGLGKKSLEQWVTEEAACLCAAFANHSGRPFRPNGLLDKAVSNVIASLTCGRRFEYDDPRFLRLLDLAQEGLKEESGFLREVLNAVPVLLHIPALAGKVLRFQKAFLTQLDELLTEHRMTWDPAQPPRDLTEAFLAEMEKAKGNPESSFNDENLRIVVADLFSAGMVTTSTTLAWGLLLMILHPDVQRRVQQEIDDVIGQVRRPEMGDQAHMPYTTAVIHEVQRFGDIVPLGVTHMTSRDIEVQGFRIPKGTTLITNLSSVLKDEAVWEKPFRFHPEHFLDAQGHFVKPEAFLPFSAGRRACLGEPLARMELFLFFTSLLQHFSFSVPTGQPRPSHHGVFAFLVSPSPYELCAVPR

Consider `NCCSCc1ccccc1Cl`, for which the Potency in assay [1] is above 11.4 µM; in assay [3] it was 3.16 µM (active); in assay [6], above 46 µM; in assay [7], above 9.22 µM; in [11], 3.16 µM (active). For the same molecule, the activity change, negative = inhibition in [2] is 1.67%; in assay [4] it was -5.94%. Besides, the activity, negative = inhibition in [5] is 2.36%. In addition, the Potency result in [8], in [9] and in [10] was “inactive” throughout.

For the molecule `O=C(O)c1cc(-c2ccncc2)nc2ccccc12`, the Potency is above 11.4 µM in [1], above 46 µM in [6] and above 9.22 µM in assay [7]. The activity change, negative = inhibition in assay [2] was 3.07%; in assay [4] it was -5.13%. Besides, the Potency entry in assay [3], in assay [8], in assay [9] and in assay [10] was “inactive” each time. In assay [5], the activity, negative = inhibition is -5.62%.

As for `Cc1cnc2cc(Cl)ccc2c1SCC(=O)O`, the values for the Potency in assay [1], in assay [6] and in [7] were above 11.4 µM, above 46 µM and above 9.22 µM, respectively. In addition, the activity change, negative = inhibition in assay [2] is -8.88%; in assay [3], -2.3% [at 2.29 µM]; in assay [4] it was -0.25%. In assay [5], the activity, negative = inhibition was -11.6%. Besides, the Potency entry in [8], in assay [9] and in [10] was “inactive” throughout.

As to `C[C@@H]1CCCN(CP(=O)(c2ccccc2)c2ccccc2)C1`, the Potency in [1] is above 11.4 µM; in assay [6], above 46 µM; in assay [7] it was above 9.22 µM. The results for the activity change, negative = inhibition in [2] and in assay [4] were 2.85% and -1.11%, respectively. Moreover, the Potency entry in assay [3], in [8], in [9] and in assay [10] was “inactive” in each case. For the same molecule, the activity, negative = inhibition in assay [5] was 0.378%.

Regarding `CC(C)(C)CC(C)(C)c1cc(O)c(O)c(CN2CCCCC2)c1`, the Potency in assay [1] is above 11.4 µM; in assay [6], above 46 µM; in assay [7], above 9.22 µM. The activity change, negative = inhibition in [2] is 0.737%; in assay [4], -28.7%. Moreover, the Potency result in assay [3], in [8], in assay [9] and in assay [10] was “inactive” in each case. Besides, in assay [5], the activity, negative = inhibition is 3.86%.

Regarding `c1nc(NCCc2cnc[nH]2)c2[nH]cnc2n1`, the Potency is above 11.4 µM in assay [1], 5.01 µM (active) in [3], above 46 µM in assay [6] and above 9.22 µM in assay [7]. Moreover, the activity change, negative = inhibition in assay [2] is 3.43%; in [4], 6.94%. Besides, the activity, negative = inhibition in [5] was 0.609%. Also, the Potency result in [8], in assay [9] and in assay [10] was “inactive” throughout.

Turning to `CC[C@H]1CC[C@H]2[C@@H]3CC=C4C[C@H](OC(C)=O)[C@@H](N)C[C@@]4(C)[C@H]3CC[C@@]12C`, the Potency was above 11.4 µM in assay [1], above 46 µM in [6] and above 9.22 µM in assay [7]. The activity change, negative = inhibition is 8.35% in assay [2] and 8.17% in [4]. Further, the Potency entry in assay [3], in [8], in [9] and in assay [10] was “inactive” in each case. Besides, the activity, negative = inhibition in assay [5] was -1.58%.

In the case of `O=C(O)/C=C\C(=O)Nc1ccc2c(c1)-c1ccccc1C2`, the Potency in assay [1] is above 11.4 µM; in assay [3], 1 µM (active); in assay [6], above 46 µM; in [7], above 9.22 µM. Further, the values for the activity change, negative = inhibition in [2] and in [4] were -11.5% and 6.68%, respectively. Further, the activity, negative = inhibition in [5] is -8.21%. Further, the Potency result in [8], in assay [9] and in assay [10] was “inactive” throughout.

On to `O=C1NC(=O)[C@@](Cc2ccccc2)(c2cccnc2)N1`, for which the Potency in [1] is above 11.4 µM; in [6], above 46 µM; in [7], above 9.22 µM. The activity change, negative = inhibition in [2] was -12.7%; in assay [3], -17.1% [at 2.29 µM]; in [4], 9.84%. The activity, negative = inhibition in assay [5] is -7.87%. For the same molecule, the Potency result in [8], in [9] and in [10] was “inactive” each time.

Turning to `CC1(CC(=O)O)O[C@H]2CCCCC[C@H]2O1` (stereo partly specified) (tested in a mixture with another compound), the Potency is above 11.4 µM in assay [1], above 46 µM in [6] and above 9.22 µM in [7]. Besides, the activity change, negative = inhibition in [2] is 8.96%; in assay [4], -4.93%. In addition, the Potency entry in assay [3], in [8], in assay [9] and in assay [10] was “inactive” in each case. The activity, negative = inhibition in assay [5] is 5.55%.

`NS(=O)(=O)c1ccc(N=Nc2nc3[nH]c(=O)[nH]c(=O)c3[nH]2)cc1`: the Potency in assay [1] is 8.51 µM (active); in assay [6], above 46 µM; in assay [7], above 9.22 µM. Further, the activity change, negative = inhibition in [2] is -5.25%; in assay [4], 13.6%. The Potency result in assay [3], in assay [8], in assay [9] and in [10] was “inactive” in each case. Moreover, the activity, negative = inhibition in assay [5] was 21.2%.

As to `CC(=O)Nc1ccc2c(c1)C(=Nc1ccc(C(=O)O)cc1)c1ccccc1-2`, the Potency in assay [1] is above 11.4 µM; in assay [3] it was 0.316 µM (active); in assay [6], above 46 µM; in assay [7] it was above 9.22 µM. In addition, the activity change, negative = inhibition is 2.47% in assay [2] and 27.4% in [4]. Also, the activity, negative = inhibition in assay [5] was 4.14%. For the same molecule, the Potency entry in assay [8], in assay [9] and in assay [10] was “inactive” throughout.

Turning to `Nc1nc(Cc2ccccc2)nc(Cc2ccccc2)c1-c1ccccc1`, the Potency was above 11.4 µM in [1], 1 µM (active) in [3], above 46 µM in assay [6] and above 9.22 µM in assay [7]. The results for the activity change, negative = inhibition in assay [2] and in assay [4] were -20.1% and 11.3%, respectively. For the same molecule, in assay [5], the activity, negative = inhibition was -7.29%. For the same molecule, the Potency result in assay [8], in [9] and in assay [10] was “inactive” in each case.

Take `CN(C)c1ccc(/C=N\NC(=O)c2cnc3ccccc3c2)cc1`: the Potency in [1] is above 11.4 µM; in [3], 1.58 µM (active); in assay [6] it was above 46 µM; in [7] it was above 9.22 µM. The activity change, negative = inhibition in [2] was -12.8%; in assay [4] it was 1.4%. In addition, the activity, negative = inhibition in [5] is -7.11%. For the same molecule, the Potency entry in [8], in assay [9] and in [10] was “inactive” in each case.

Source of the values: PubChem BioAssay (NCATS).
